# The whole screen tested about 340,000 compounds, of which about 1,700 (0.5%) were called active. The sample holds actives, similar compounds and a random draw of the others, so the mix is not that of the screen.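 Rule for the calls: active = compounds whose inhibition of the agonist-driven luminescence signal at 20 µM reaches about 50% (limit read from the data); inactive = the rest.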
# Molecular target: C-C chemokine receptor type 6 (Homo sapiens) (UniProt P51684)
# Experiment: blockers of CCL20-driven beta-arrestin recruitment to CCR6 – cell-based, CHO-K1, luminescence, uHTS, primary screen (AID 493098);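 note: cells stimulated with CCL20 at 14 nM final; plate controls were DMSO with CCL20 for no effect and DMSO without agonist for full effect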
# Details: CHO-K1 CCR6 PathHunter beta-arrestin, CCL20-stimulated, at 20 µM, stronger effect = higher value
# C-C chemokine receptor type 6 (Homo sapiens), sequence (P51684 whole entry, looked up): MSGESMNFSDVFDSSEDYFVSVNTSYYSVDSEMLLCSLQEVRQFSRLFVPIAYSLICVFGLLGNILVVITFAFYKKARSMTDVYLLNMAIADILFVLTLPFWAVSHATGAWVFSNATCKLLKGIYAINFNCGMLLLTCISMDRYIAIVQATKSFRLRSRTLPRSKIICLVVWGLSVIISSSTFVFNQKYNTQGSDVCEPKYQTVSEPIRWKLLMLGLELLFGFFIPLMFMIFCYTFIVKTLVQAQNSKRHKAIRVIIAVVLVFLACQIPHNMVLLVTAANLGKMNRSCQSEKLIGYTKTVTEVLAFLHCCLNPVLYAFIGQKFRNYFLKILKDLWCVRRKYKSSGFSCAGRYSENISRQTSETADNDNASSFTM
row,SMILES,inhibition
1,C/C(N)=C(\C#N)C(=O)NCCc1ccccn1,4.85% (inactive)
2,COC(=O)c1ccc(-c2noc(CN(Cc3ccccn3)CC3CCCO3)n2)cc1 (stereo not drawn),5.23% (inactive)
3,NC(=O)NC(CC(=O)NNC(=O)c1ccccn1)c1ccc(Cl)cc1 (stereo not drawn),-16.2% (inactive)
4,CCCOC(=O)c1c(NC(=O)c2cnn3c2NC(c2ccccc2)CC3C(F)(F)F)sc2c1CCCC2 (stereo not drawn),8.83% (inactive)
5,CCCC1CCC(=NNC(=S)NCCc2ccccc2)CC1 (stereo not drawn),54.4% (active)
6,COc1ccc(CCC(=O)c2ccc(OC)cc2)cc1,11.9% (inactive)
7,OCCC1CN(Cc2cccn2-c2nccs2)CCN1CCc1ccccc1 (stereo not drawn),3.25% (inactive)
8,O=C(Nc1cccc([N+](=O)[O-])c1)Nn1cnnc1,12.5% (inactive)
9,CCCC(C(=O)OCCN(CC)CC)(c1ccccc1)c1ccccc1,11.6% (inactive)
10,Cc1ccccc1C(=O)OC1OC(=O)C(Cl)=C1Nc1ccccc1 (stereo not drawn),17.2% (inactive)
11,COC(=O)/C=C\C(=O)Nc1cccc([N+](=O)[O-])c1,106% (active)
12,COC(=O)C1NN=C(C(=O)c2ccc(Br)cc2)C1c1cccc(Br)c1 (stereo not drawn),52.8% (active)
13,O=C(Cc1c(Cl)cccc1Cl)NC1CC1,-1.28% (inactive)
14,CN(C)C(=S)N=c1ssc(=S)n1Cc1ccco1,59.8% (active)
15,COc1ccc(OC)c(-c2csc(NC(=O)C3=NNC(=O)CC3)n2)c1,-1% (inactive)
16,COc1ccc(S(=O)(=O)NC(C)C(=O)Nc2cccc([N+](=O)[O-])c2)cc1 (stereo not drawn),7.92% (inactive)
17,Cc1ccc(S(=O)(=O)NCc2ccc(C(=O)NC3CCC(C)CC3)cc2)cc1 (stereo not drawn),19.3% (inactive)
18,O=C(CN(Cc1ccc(Br)cc1)S(=O)(=O)c1ccccc1)NCc1ccncc1,28.9% (inactive)
19,Cc1cc(C)cc(OCC(=O)NNC(=O)CCN2C(=O)c3ccccc3C2=O)c1,10.7% (inactive)
20,CCOc1ccc2[nH]c3nc(SCC(=O)NC4CCCC4)nnc3c2c1,15.4% (inactive)

row,SMILES,inhibition
1,CCc1ccc(CNC(=O)C2CCCN(c3nc4ccccc4o3)C2)cc1 (stereo not drawn),-4.97% (inactive)
2,CCc1nccn1S(=O)(=O)c1cccc([N+](=O)[O-])c1,3.26% (inactive)
3,Cc1ccc(C(=O)NC2CCN(C(=O)Nc3ccc(F)cc3)CC2)cc1,-8.58% (inactive)
4,CCC(=C/c1sc2ccc3ccccc3c2[n+]1C)/C=C1\Sc2ccc3ccccc3c2N1C,66.6% (active)
5,CCOc1ccc(-n2c(O)c(/C=N/Nc3nc(C)cc(C)n3)c3ccccc3c2=O)cc1,52.4% (active)
6,Cc1ccc(C)c(OCCC(=O)OCC(=O)N2CCN(c3ccccc3)CC2)c1,20.8% (inactive)
7,COc1ccc(NC(=O)COC(=O)c2ccc(NS(=O)(=O)/C=C/c3ccccc3)cc2)cc1,21.3% (inactive)
8,CCOC(=O)CN1C(=O)C(=O)c2cc(C)ccc21,15.8% (inactive)
9,O=C(CCc1ccccc1)NNC(=O)COc1ccc(Cl)cc1,7.8% (inactive)
10,Cc1cc(C)nc(S/C=C/C(=O)c2ccccc2)n1,54.2% (active)
11,Cc1ccc(S(=O)(=O)N2CCC(Oc3ccc(-n4cnnn4)cc3)CC2)cc1,3.04% (inactive)
12,COC(=O)c1ccc([C@@H](O)[C@H](C)C(=O)CC(=O)OC(C)(C)C)cc1,0.65% (inactive)
13,Cc1nc2cc(C(F)(F)F)ccc2n1CCNc1nc(-c2cc(Cl)c(N)c(Cl)c2)cs1,6.34% (inactive)
14,COc1cccc(CN2CCN(Cc3ccc4cccc(F)c4n3)CC2CCO)c1 (stereo not drawn),11.8% (inactive)
15,O=C(C1CCCO1)N(Cc1ccccc1)c1ccccc1 (stereo not drawn),2.47% (inactive)
16,COc1ccc(C(=O)NCc2ccccc2C)cc1S(=O)(=O)NC1CCCC1,2.68% (inactive)
17,COc1ccccc1C1SCCN1C(=O)c1ccc([N+](=O)[O-])cc1 (stereo not drawn),-4.39% (inactive)
18,C/C(N)=C(/C#N)C(=O)COC(=O)C1=NN(c2ccccc2)C(=O)CC1,7.03% (inactive)
19,O=C(NNC(=O)c1cnccc1C(F)(F)F)c1ccc(Cl)cc1,-1.91% (inactive)
20,CCOc1ccc(C(=O)Nc2nccs2)cc1[N+](=O)[O-],4.46% (inactive)

row,SMILES,inhibition
1,CC(=O)c1sc(N/N=C\c2ccc(C)cc2)nc1C,20.1% (inactive)
2,Cc1ccc(S(=O)(=O)N2CCN(C)CC2)cc1,13.6% (inactive)
3,O=C(N/N=C/c1cc(Cl)cc([N+](=O)[O-])c1O)C(O)(c1ccccc1)c1ccccc1,54.2% (active)
4,C=CCC(C(=O)c1ccccc1)[N+](C)(C)CC=C (stereo not drawn),-0.91% (inactive)
5,Cc1c(NC(=O)CSc2nnc(-c3cccnc3)n2N)c(=O)n(-c2ccccc2)n1C,5.23% (inactive)
6,CCOc1ccc(NC(=O)COC(=O)C2CCC(=O)N2)c([N+](=O)[O-])c1 (stereo not drawn),-15.3% (inactive)
7,Cc1ccccc1CSCCNC(=O)c1ccc(N(C)S(=O)(=O)c2ccccc2)cc1,32.2% (inactive)
8,COCCn1c(SCC(=O)Nc2ccccc2F)nc2c(c1=O)SCC2,-9.89% (inactive)
9,CSCCC(NC(=O)COc1ccccc1)C(=O)OCc1ccc(Cl)cc1 (stereo not drawn),-15.3% (inactive)
10,O=C(C1CC1)N1N=C(c2ccc(Br)cc2)CC1(O)C(F)(F)F (stereo not drawn),2.39% (inactive)
11,N#Cc1cccc(OC(=O)c2ccc3c(=O)n4c(nc3c2)CCC4)c1,9.54% (inactive)
12,Cc1nc(-c2ccc(F)cc2)c(CC(=O)Nc2cc(S(=O)(=O)N3CCCCC3)ccc2C)s1,5.08% (inactive)
13,C=CS(=O)c1sc(Cl)c(N2CCOCC2)c1[N+](=O)[O-] (stereo not drawn),93.5% (active)
14,C=CCn1c(N)c(C(=O)OCC(C)C)c2nc3ccccc3nc21,56.9% (active)
15,COc1cc(/C=C2/SC(=S)N(Cc3ccccc3)C2=O)cc(OC)c1O,52.9% (active)
16,O=C(NNc1cc(Cl)ccc1Cl)c1cccnc1Cl,13.2% (inactive)
17,S=c1[nH]nc(/C=C/c2ccccc2)o1,-11.1% (inactive)
18,Cc1c(Cl)cccc1NC(=O)CSc1ccc(-c2cccnc2)nn1,12.9% (inactive)

# Source: PubChem BioAssay AID493098 (Sanford-Burnham Center for Chemical Genomics, 2011)
